PMC10668032, “Altered binding affinity of SIX1-Q177R correlates with enhanced WNT5A and WNT pathway effector expression in Wilms tumor”
In all, about 33,000 sequences were measured (“e-score”: median about -0.05, highest 2% from about 0.38 on). This excerpt belongs to a sample that is enriched for the highest values.

Target: T1, SIX1-Q177R homeodomain (human, UniProt Q15475 108-198, Q177R)
T1 sequence: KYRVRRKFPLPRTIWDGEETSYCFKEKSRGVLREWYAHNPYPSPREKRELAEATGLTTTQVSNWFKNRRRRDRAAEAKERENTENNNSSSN
Test: universal protein binding microarray; Universal all-10-mer PBM (8x60K, AMADID 030236), 300 nM GST-tagged protein, Alexa Fluor 488 anti-GST; buffer, salt, pH and temperature not stated (as in Berger); high values mean tight binding
Details: protein: ivt; tags: N-terminal GST; dsDNA, one strand shown
Outline: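 Homeodomains fused to GST were made by in vitro transcription/translation and measured by anti-GST western blot with a recombinant GST standard curve. At 300 nM final concentration, they were applied in duplicate to universal 'all 10-mer' protein binding microarrays (8×60K format).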

Sequence | binding signal [E-score]
CACTGCCG | 0.26 ± 0.0036
CGCGTATC | 0.155 ± 0.05
GCACCGAA | 0.156 ± 0.0137
ACATGGGT | 0.209 ± 0.0274
CCCTCTGA | 0.153 ± 0.0264
AACACCTT | 0.452 ± 0.0164
AGTGTGAG | 0.208 ± 0.00245
CACACCAC | 0.442 ± 0.00998
AACCACAC | 0.281 ± 0.0163
GATACACA | 0.191 ± 0.024
TACCCTGA | 0.185 ± 0.0156
GGGTGCGA | 0.181 ± 0.00744
TATTGACA | 0.194 ± 0.0479
GGGTGTAA | 0.478 ± 0.01
GTTGGGGA | 0.218 ± 0.00618
CTAGCACC | 0.203 ± 0.0347
CACCGTGG | 0.333 ± 0.0206
ACACCTAT | 0.448 ± 0.00643
AAGTGGTG | 0.337 ± 0.0139
CCAGTGGG | 0.224 ± 0.0185
CACCCACA | 0.365 ± 0.00539
CCATGGGA | 0.153 ± 0.052
CTAGGACA | 0.162 ± 0.0316
AACCCGGA | 0.201 ± 0.0406
CGATACTC | 0.211 ± 0.00408

Sequence | binding signal [E-score]
ATTGACAC | 0.438 ± 0.0129
GTGGTGCA | 0.189 ± 0.00669
ATAACACA | 0.2399 ± 0.00217
CAAGTGTA | 0.392 ± 0.0272
CATGATAC | 0.287 ± 0.0236
ACTAGGGA | 0.18 ± 0.018
AGTGTAAA | 0.402 ± 0.0464
AAGGTGGT | 0.151 ± 0.00564
ATAGTGTA | 0.391 ± 0.0352
ACACCATC | 0.4671 ± 0.000891
ACCAGATA | 0.162 ± 0.0127
ACACCACC | 0.4809 ± 0.000976
ACACGGAG | 0.369 ± 0.00835
AGATACCT | 0.179 ± 0.011
CACCATGC | 0.297 ± 0.00858
ACCCCGAC | 0.265 ± 0.018
CTGTGTAC | 0.229 ± 0.0232
CCTGTGTA | 0.192 ± 0.0408
CACGCTGG | 0.159 ± 0.00563
CCTACGCA | 0.17 ± 0.0129
GAGTCAGA | 0.21 ± 0.0213
GCCTACGC | 0.167 ± 0.0292
CGGATCAC | 0.174 ± 0.0108
ACGTGGTG | 0.3594 ± 0.00155
CACGGCCG | 0.188 ± 0.00306

Sequence | binding signal [E-score]
ATCGTGTG | 0.229 ± 0.0199
ATACGACA | 0.18 ± 0.0318
ACCGCGAA | 0.1607 ± 0.000856
ACAAGGTG | 0.264 ± 0.0157
CACAGCTA | 0.177 ± 0.0139
GGGTGCTA | 0.217 ± 0.00882
ACCGTGTC | 0.428 ± 0.0209
GGTGTGGA | 0.369 ± 0.0214
GACACGGC | 0.427 ± 0.0135
GGATAACA | 0.204 ± 0.00942
AGTTGCAC | 0.208 ± 0.0144
CCGGGCGA | 0.151 ± 0.0223
CGCCCAGC | 0.161 ± 0.0486
CCACACCG | 0.363 ± 0.0269
CATCCACA | 0.177 ± 0.00969
ACACCAAC | 0.4617 ± 0.00175
CACCAACA | 0.377 ± 0.0268
CGGGTGGA | 0.173 ± 0.033
ACTGATCC | 0.16 ± 0.00427
CCCCAAGA | 0.156 ± 0.0279
CGGGTACG | 0.182 ± 0.00752
GGAACCCA | 0.181 ± 0.0136
AGGGAGTC | 0.239 ± 0.00436
GTATCGCA | 0.234 ± 0.0133
ACACACGA | 0.251 ± 0.0465

Sequence | binding signal [E-score]
GTAAACAC | 0.375 ± 0.00722
CTGGTGTA | 0.4837 ± 0.00053
GTGCACAC | 0.271 ± 0.021
GGGTATCA | 0.3904 ± 0.00193
ACTGACAA | 0.153 ± 0.0151
CGGCACCG | 0.239 ± 0.0344
CACCAAGC | 0.26 ± 0.0355
GTGTACCA | 0.4446 ± 0.00264
CGTGTTGA | 0.358 ± 0.0177
TAGTGACA | 0.211 ± 0.0357
CCCCTCGA | 0.23 ± 0.0411
GGACACTA | 0.358 ± 0.00739
GAACGACA | 0.238 ± 0.0152
AAGTGTAG | 0.37 ± 0.0123
AAGAGTGT | 0.363 ± 0.0349
ACCGAATA | 0.155 ± 0.00809
CGACTCCC | 0.263 ± 0.056
TGACACAA | 0.298 ± 0.0424
CACGCCGA | 0.194 ± 0.0137
AGTGTCTG | 0.302 ± 0.0115
CACCGTCC | 0.276 ± 0.00535
CCGTGGTA | 0.166 ± 0.0401
GTATCGAA | 0.199 ± 0.0103
GCACCAAC | 0.261 ± 0.0127
AAACACCA | 0.454 ± 0.0052

Sequence | binding signal [E-score]
CGAGGCAA | 0.186 ± 0.00832
ATGGTGTG | 0.405 ± 0.0177
CGGTGCAC | 0.296 ± 0.017
ACACCAGC | 0.4638 ± 0.00122
TCCCGACA | 0.155 ± 0.0127
CAAACACG | 0.32 ± 0.0109
AGGTGTAC | 0.4703 ± 0.00148
GCACCGAC | 0.225 ± 0.017
ACTTCTTA | 0.183 ± 0.0236
CGGCGTCA | 0.219 ± 0.00435
AACGAACA | 0.208 ± 0.0231
CAGAGGGG | 0.193 ± 0.0159
ACCAAGTG | 0.208 ± 0.0393
AGATGGTG | 0.2726 ± 0.000212
ACCCTAAC | 0.154 ± 0.00793
AGGGTTAC | 0.162 ± 0.0418
GTCCAACA | 0.216 ± 0.00357
ACTGTACA | 0.223 ± 0.00571
CGTGTGAA | 0.302 ± 0.00315
ATGTGTAG | 0.183 ± 0.0469
AAGGACAC | 0.40482 ± 0.000361
ATCAGACA | 0.204 ± 0.00355
CGTGTCTC | 0.338 ± 0.00573
AGGGTGGG | 0.176 ± 0.00829
GAGTATCC | 0.199 ± 0.0139

Sequence | binding signal [E-score]
AACACCAA | 0.46725 ± 0.00029
ATCCCCTC | 0.196 ± 0.00519
ACTCCCAG | 0.262 ± 0.038
ACGTGTCA | 0.4123 ± 0.00349
GTACTCCA | 0.178 ± 0.0308
AGCACCGC | 0.288 ± 0.023
ACACGGAA | 0.398 ± 0.0244
GTGTAGGA | 0.4 ± 0.00559
GCGTGATA | 0.173 ± 0.0569
ATCCACAG | 0.185 ± 0.0127
GTTCCGTA | 0.188 ± 0.0176
GATTGAAC | 0.162 ± 0.0507
AAGTGTGT | 0.215 ± 0.00375
CTCGTGTA | 0.398 ± 0.00843
AGATTACA | 0.23 ± 0.00802
GGGTCCAA | 0.218 ± 0.025
CCTACCCG | 0.183 ± 0.0228
GAGTACAC | 0.4362 ± 0.00255
ACACTCGG | 0.408 ± 0.0187
GGGGATCA | 0.275 ± 0.0112
CTCCCGGC | 0.152 ± 0.0261
AAACCCTA | 0.157 ± 0.0426
AAACACTC | 0.321 ± 0.0305
CAAGTGTC | 0.379 ± 0.0101
CTGAGGTA | 0.185 ± 0.0187

Sequence | binding signal [E-score]
TACACCAA | 0.4751 ± 0.00401
AGTGTAGC | 0.3944 ± 0.000672
CATACACC | 0.4625 ± 0.00144
CACAACAA | 0.168 ± 0.00449
CACGTCAC | 0.16 ± 0.0113
ACACGTAC | 0.353 ± 0.00478
ACCTTCCT | 0.264 ± 0.0494
ATCCCGTG | 0.228 ± 0.0211
GTAATCGA | 0.204 ± 0.015
CCCTGAGG | 0.177 ± 0.00892
GGTGTGTA | 0.411 ± 0.0106
ACCCCAGA | 0.201 ± 0.039
CGCACCGC | 0.209 ± 0.0348
CACCTAGA | 0.276 ± 0.00873
CACTATCC | 0.196 ± 0.0388
CGTGTAAG | 0.428 ± 0.0306
CACTTGCC | 0.227 ± 0.036
CACCTCTA | 0.295 ± 0.0114
AGCACCGG | 0.206 ± 0.0351
AGTATCAT | 0.259 ± 0.0404
GCCAACAC | 0.3693 ± 0.00257
GAGGTGCA | 0.192 ± 0.0287
ACCAGGTA | 0.241 ± 0.0242
GTGTTAAC | 0.415 ± 0.0316
CGTGTACC | 0.4357 ± 0.00135

Sequence | binding signal [E-score]
CACTCTCG | 0.288 ± 0.0157
CAAACCCC | 0.197 ± 0.0505
CACTCTGC | 0.187 ± 0.0156
CACCTGCA | 0.213 ± 0.0191
CGGAGTAC | 0.229 ± 0.00578
CGTGTATA | 0.367 ± 0.0156
GGTGTCGA | 0.4869 ± 0.00312
AAACTGGT | 0.203 ± 0.0496
GCGTGTTA | 0.387 ± 0.0267
AGCACCCC | 0.295 ± 0.0259
AGTGTGGG | 0.192 ± 0.0212
CCCCAGGA | 0.173 ± 0.00623
GGACACGA | 0.356 ± 0.0172
ACGTGTAC | 0.387 ± 0.0177
CACTCCAG | 0.225 ± 0.00445
AACAGGGG | 0.17 ± 0.00571
CTATAACA | 0.228 ± 0.0138
CCGGGTAG | 0.169 ± 0.0152
GACACCGA | 0.486 ± 0.00613
GACGACCC | 0.158 ± 0.0499
CGTGTATC | 0.39 ± 0.00909
GAGGTGTA | 0.466 ± 0.00775
CCGAATAC | 0.163 ± 0.00356
ACACTCTG | 0.404 ± 0.00495
CGTTTACA | 0.154 ± 0.0251

Sequence | binding signal [E-score]
CACCAGGA | 0.25 ± 0.00664
ATGAACCC | 0.198 ± 0.0247
CAACACCC | 0.456 ± 0.00535
ACCCTGTA | 0.153 ± 0.0186
CACTGCAC | 0.223 ± 0.0117
GGGTCACA | 0.202 ± 0.0391
GGGGGATA | 0.2 ± 0.0198
ACACTGTA | 0.3506 ± 0.0019
CCCAATAC | 0.17 ± 0.00354
AGTGTCAA | 0.424 ± 0.0101
AACACGAT | 0.358 ± 0.00931
CGGGTGGC | 0.178 ± 0.0577
CACACGGG | 0.332 ± 0.0383
CGTAGCAC | 0.17194 ± 0.000163
AGGGGTAT | 0.3 ± 0.0125
GAGGATAC | 0.235 ± 0.0473
AGGTAGTG | 0.2489 ± 0.00187
GTATACAC | 0.411 ± 0.00685
GACGCCCC | 0.182 ± 0.00373
CCGGATCG | 0.199 ± 0.0134
GTGTGGAA | 0.193 ± 0.0214
AGTGACAC | 0.469 ± 0.00575
ACACTGTC | 0.336 ± 0.0232
GCACACAC | 0.275 ± 0.0355
